Several values for one entry are separate records, joined by “and”; a condition that tells them apart may be missing. Identical values can stand only once. Out of some 150,000 compounds screened, about 6,500 (4.3%) were called active. Not shown: some 12% with an inconclusive outcome. Many of the other results were omitted from the sample, so actives are more common in it than they were. A number with no mark means an inactive call. Calls follow the shape of the dose curve; as a rule, active = well fitted inhibition curve with a large enough effect (not every such curve was filed as active); inconclusive = small, poorly fitted or top-dose-only effect, or another doubt; inactive = no such curve, though single readings can be large or run the other way.
The compounds below were run against 15-hydroxyprostaglandin dehydrogenase [NAD(+)] (Homo sapiens) (UniProt P15428) (assay: qHTS Assay for Inhibitors of HPGD (15-Hydroxyprostaglandin Dehydrogenase)). Details: purified HPGD, NADH fluorescence kinetic, PGE2 substrate; activity change, negative = inhibition: stronger effect = lower value.
Procedure, shortened: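 20 nM HPGD preincubated 15 min at room temperature with compound in 50 mM Tris-HCl pH 8, 0.01% Tween 20. Started with 1 mM NAD+ and 30 uM prostaglandin E2; NADH fluorescence (360/450 nm) read 5 times over 30-s intervals, last minus first.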
% is scaled to controls: 0 for no effect and ±100 for the full control effect; potency is read from the fitted curve at half-maximal effect.

15-hydroxyprostaglandin dehydrogenase [NAD(+)] (Homo sapiens), sequence (P15428 whole entry, looked up): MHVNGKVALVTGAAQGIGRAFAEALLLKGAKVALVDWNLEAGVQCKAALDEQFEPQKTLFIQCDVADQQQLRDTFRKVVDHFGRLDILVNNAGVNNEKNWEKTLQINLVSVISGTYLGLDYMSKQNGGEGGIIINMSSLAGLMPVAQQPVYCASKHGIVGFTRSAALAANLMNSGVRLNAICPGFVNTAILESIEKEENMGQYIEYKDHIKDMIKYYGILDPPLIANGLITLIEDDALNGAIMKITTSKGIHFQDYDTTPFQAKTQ

Row | SMILES | activity change, negative = inhibition | Potency
1 | CC(Nc1oc(-c2ccccc2)nc1-c1ccccc1)c1ccccc1 (stereo not given) | 0.641% and -7.86% | –
2 | Cc1nn(Cc2ccc(F)cc2)c(C)c1NC(=O)c1cccnc1Cl | -10.3% | –
3 | CCOC(=O)C1=C(C)NC(=O)N(C(C)=O)C1c1ccc(Cl)cc1 (stereo not given) | 0.0111% | –
4 | Cc1ccc(C)c(NC(=S)NNC(=O)c2csc(C)c2)c1 | -5.84% | –
5 | COC(=O)c1cccc(NC(=O)CSc2nc(C)cc(=O)[nH]2)c1 | – | 20 µM (active)
6 | Cc1ccc(/C(N)=N/OC(=O)COc2ccc(Cl)c(C)c2)cc1 | -14.6% | –
7 | C/C(=N/NC(=O)c1ccc(Br)o1)c1ccc(C)o1 | -27.2% | –
8 | CC(C)Nc1ncnc2c1nnn2Cc1ccccc1 | – | 28.2 µM (active)
9 | O=[N+]([O-])c1cccc(S(=O)(=O)N2CCCCCC2)c1 | -12% | –
10 | O=C(Nc1ccccc1)c1ccc2c(c1)OCO2 | -29.6% | –
11 | O=C1C=C(c2ccc(Cl)cc2)C(=O)N1Nc1ccccc1 | – | 22.4 µM (active)
12 | COc1ccc(C(=O)ON=C2c3ccccc3-c3ccccc32)cc1OC | -23.4% | –
13 | N=c1n(CCc2ccccc2)c2ccccc2n1Cc1ccccc1F | -8.4% | –
14 | O=C(CNS(=O)(=O)c1ccccc1)NCC(=O)OCc1ccccc1F | 0.393% | –
15 | C=CCN(CC=C)S(=O)(=O)c1ccc(C(=O)Nc2nc3c(s2)CCc2ccccc2-3)cc1 | -28.8% | –
16 | CCC(=O)/C=C1\Sc2ccccc2N1CC | -16.1% | –
17 | N#Cc1ccc(C(=O)Nc2nc(-c3cccs3)c(C(=O)C(F)(F)F)s2)cc1 | 3.33% | –
18 | Cc1ccsc1C(=O)N/N=C/c1ccc([N+](=O)[O-])cc1 | -12.4% | –
19 | COc1cc(C(=O)NNC(=O)c2ccc(S(=O)(=O)N3CCCCC3)cc2)cc(OC)c1OC | 5.41% | –
20 | COC(=O)c1sc(=S)n(-c2ccccc2)c1N | – | 14.1 µM (active)
21 | Cc1sc(NC(=O)C2C3CCC(O3)C2C(=O)O)c(C(=O)OC(C)C)c1-c1ccc(Cl)cc1 (stereo not given) | – | 35.5 µM (active)
22 | O=C(CCl)NNc1cccc(Cl)n1 | – | 28.2 µM (active)
23 | Cc1[nH]c2ccccc2c1/C=N\NC(=O)Cn1nnc(-c2ccccc2)n1 | -7.96% | –
24 | O=C(Nc1ccccc1Cc1ccccc1)c1ccc2c(c1)SC1=NS(=O)(=O)CCN12 | -2.73% | –
25 | CCCN(CC1COc2ccccc2O1)C(=S)Nc1ccc(C)cc1 (stereo not given) | -7.28% | –

Row | SMILES | activity change, negative = inhibition | Potency
26 | COc1cc2c(cc1OC)C(=O)NCC(C)(C)O2 | -19.2% | –
27 | Cc1cc([N+](=O)[O-])c(-c2ccc(/C=N/n3cnnc3)o2)cc1Cl | -28.3% | –
28 | O=C(CN1C(=O)c2ccccc2S1(=O)=O)N1CCc2ccccc21 | -12.2% | –
29 | O=C(Nc1ccon1)c1sc2ccccc2c1Cl | – | 15.8 µM (active)
30 | Cc1ccc(-n2c(SCC(=O)Nc3ncc(Cl)cc3Cl)nc3ccccc32)cc1 | -16.1% | –
31 | CN(C)/C=C/C(=O)c1ccccc1F | -27.4% | –
32 | Cn1cnc(C(F)(F)F)c1-c1ccc([N+](=O)[O-])cc1 | -0.963% | –
33 | Cc1cccc(NC(=O)CSc2nc3[nH]ncc3c(=O)[nH]2)c1 | -11% | –
34 | Cc1c(O)c(Br)c(C)c(O)c1Br (tested in a mixture with another compound) | – | 0.891 µM (active)
35 | Cc1cccc(-c2nc3ccccc3c(=O)n2NC(=O)Cc2ccc(Cl)cc2)c1 | -9.37% | –
36 | COC(=O)c1ccc(CSc2nc3cc(Cl)ccc3o2)cc1 | -20.6% | –
37 | CC1=C(C/C=C(\C)CCCC(C)CCCC(C)CCCC(C)C)C(=O)c2ccccc2C1=O (stereo not given) | -10.7% | –
38 | O=C(CN(Cc1ccccc1)C(=O)c1ccc2c(c1)OCCO2)NCc1ccc2c(c1)OCO2 | -6.78% | –
39 | Cc1cc(-c2n[nH]c(=S)n2/N=C/C(Br)=C/c2ccccc2)n[nH]1 | – | 3.98 µM (active)
40 | O=C(c1cc(-c2cccs2)on1)N1CCCCC1 | – | 1.78 µM (active)
41 | Cc1cc(C)c(C#N)c(SCC(=O)NN2CC(=O)N(c3ccccc3F)CC2=O)n1 | -14% | –
42 | CCC(C)C(=O)Nc1cc([N+](=O)[O-])ccc1Cl (stereo not given) | -1.06% | –
43 | NC(=O)Nc1ccccc1C(=O)NCCc1ccccc1 | -3.92% | –
44 | COc1ccc(OC)c(-c2c(=O)n(OCc3ccccc3Br)c3ccccc3[n+]2[O-])c1 | -7.2% | –
45 | Cc1nnc(SCC(=O)Nn2cnnc2)s1 | -0.465% | –
46 | O=C(CCCOc1ccccc1)NCc1ccco1 | – | 12.6 µM (active)
47 | CC(Cc1cccs1)NC(=O)c1cccc(Cl)c1 (stereo not given) | – | 7.94 µM (active)
48 | CCOC(=O)c1c(C)[nH]c(C(=O)NCc2ccccc2OC)c1C | -7.72% | –
49 | CN(CC(=O)Nc1ccc(S(=O)(=O)N2CCCC2)cc1)Cc1ccc(Cl)c(Cl)c1 | -13.8% | –
50 | O=C(NC1CCCCC1)c1ccc(CNc2c(N3CCOCC3)c(=O)c2=O)cc1 | – | 14.1 µM (active)

Source: PubChem BioAssay AID894 (National Center for Advancing Translational Sciences (NCATS), 2007)
